Results published in PubChem BioAssay AID743282 (The Scripps Research Institute Molecular Screening Center, 2014).
Out of some 2,000 compounds screened, about 170 (8.5%) were called active. These entries were drawn from the full list. A number with no mark means an inactive call.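 The calls were made as follows: active = average inhibition above the solvent-only control mean plus 3 SD (cut at about 6% in these data); inactive = the rest.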

experiment: BODIPY product fluorescence quenching artefacts – biochemical, QFRET, 535nm, artefact control for HGIII-sPLA2 inhibitor project, confirmation (AID 743282); details: BODIPY FL product fluorescence interference, at 12.2 µM, hits give high values;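 also: 0% = DMSO with substrate plus product and 100% = DMSO with substrate alone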

SMILES	inhibition
CCOc1ccc(/C=N/NC(N)=S)cc1	-2.77%
Cc1ccc(C2Nc3ccccc3C(=O)N2CCN2CCNC2=O)cc1 (configuration not stated)	-4.79%
O=C(NNC(=S)NC1CCCCC1)c1ccccc1Cl	-4.68%
C=CCNc1scc(-c2ccccc2)[n+]1CC=C	-8.41%
Cc1cc(-c2n[nH]c(=S)n2-c2ccc(C)c(C)c2)no1	2.66%
CCc1cc(-c2n[nH]c(=S)n2CC(C)C)cs1	-0.76%
CCCCn1c(N)c(N(CCOC)C(=O)COc2c(C)cccc2C)c(=O)[nH]c1=O	-7.38%
CCN(CC(=O)NC1CCS(=O)(=O)C1)S(=O)(=O)c1ccccc1 (configuration not stated)	-0.3%
Cc1ccc(S(=O)(=O)N2CCOCC2)cc1C(=O)NC(=S)N(Cc1ccccc1)C(C)C	-1.68%
COc1ccc(C(=O)Nc2sc(C)c(C)c2CN2CCOCC2)cc1	-13.2%
Brc1ccccc1C1Nc2cccc3cccc(c23)N1	16.4% (active)
C/C(=N/NC(=O)c1cc(Cl)ccc1O)C12CC3CC(CC(C3)C1)C2	-3.29%
COc1ccc(Cl)cc1C(=O)NNC(=S)NC1CCCC1	3.94%
COc1ccc(C(=O)NC(=S)NNC(=O)c2c(-c3ccccc3)noc2C)cc1	-3.7%
C/C(=N\NC(=O)CSc1nc2ccccc2c(=O)n1-c1ccccc1C)c1cccs1	-14.6%
CC(=O)/C(=N\Nc1ccc(Cl)cc1Cl)Sc1cccc2cccnc12	-6.02%
CCOC(=O)NC(=O)/C(C#N)=C\c1ccccc1	-4.97%
COc1ccc(NC(=O)C2C3C=CC(C3)C2C(=O)NCc2ccccn2)c(OC)c1 (configuration not stated)	-6.28%
O=C(CCl)NNc1cccc(Cl)n1	113% (active)
Cc1[nH]c(N)nc(=S)c1CCCNc1ccccc1	0.28%
O=C(NNC(=S)Nc1ccc(F)cc1)[C@H]1C[C@@H]1c1ccccc1	1.83%
Cc1cccc(-n2cnc(C(=O)NNC(=S)Nc3ccccc3)c2)n1	-2.38%
O=C(NNc1ccccn1)c1ccc(Cl)nc1	34% (active)
CC(C)CC(=O)NC(=S)NNC(=O)c1cccc([N+](=O)[O-])c1	-0.46%
CCN(Cc1ccccc1)C(=O)CN1C(=S)NC(C)(C)CC1C (configuration not stated)	-7.34%
NC[C@H](Cc1ccccc1)NCCc1cc(C(F)(F)F)cc(C(F)(F)F)c1	-15.8%
Cc1c(Cl)cccc1NC(=S)NCc1ccc2c(c1)OCO2	0.14%
